Source: PubChem BioAssay
PrP 5UTR inh: suppresses PrP 5' UTR mRNA reporter expression; inhibition, % (test concentration not listed); AID 488862; cell-based PrP 5' UTR mRNA reporter, plate reader; 340,000 tested, 0.35% active; in the data active = inhibition above about 52%; also: 0 = median of the neutral control wells
PfHsp40 yeast: compounds rescuing yeast from Plasmodium falciparum HSP40 toxicity. S. cerevisiae expressing PfHsp40, growth rescue, ATP luminescence. growth rescue, % at 12.5 µM. 340,000 tested, 0.68% active; in the data active = growth rescue above about 28%, passing the limit was not always enough;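 also: yeast W303a lacking pdr1 and pdr3 grown in galactose medium; growth measured after three days at 30 °C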
PrPC TRFRET: reduces human prion protein on the cell surface; inhibition, % at 13.8 µM; cell surface PrPC, TR-FRET read-out; AID 720596; 370,000 tested, 0.43% active; in the data active = inhibition above about 24%; also: 0% = median of the test wells and 100% = reference compound wells
BJeLR lethal: BJeLR cell viability loss. 300,000 tested, 0.17% active. AID 1554. inhibition, % (concentration not given with the values). BJeLR (HRASV12) viability, CellTiter-Glo ATP luminescence, 48 h; in the data active = inhibition above about 50%
Y pestis TopoI: inhibitors of Yersinia pestis topoisomerase I. Y. pestis Topo-I cleavage product accumulation, plate reader. activity, % at 10 µM. 360,000 tested, 0.064% active. AID 504884; in the data active = activity above about 50%, passing the limit was not always enough
CCHF vOTU inh-1: blocks the CCHF virus ovarian tumor domain protease; CCHFV vOTU protease, Pep-AMC fluorescence; inhibition, % at 11.5 µM; 370,000 tested, 0.55% active; AID 651958; also: 0% = vehicle wells with enzyme and 100% = no enzyme wells
CCHF vOTU inh-2: CCHFV vOTU protease inhibition, confirmation. shares compounds with CCHF vOTU inh-1. Recombinant CCHFV vOTU, Pep-AMC fluorescence. inhibition, % at 11.5 µM. 1,900 tested, 17% active. AID 686976
Starred values were filed as active, the others as inactive; x = no result given. An excerpt weighted towards active compounds, which were near 2% of everything screened. Rule as the data show it, unless noted: active = inhibition above about 30%; inactive = the rest.

SMILES | PrP 5UTR inh | PfHsp40 yeast | PrPC TRFRET | BJeLR lethal | Y pestis TopoI | CCHF vOTU inh-1 | CCHF vOTU inh-2
O=C1N=C(N2C=CC(=C3C=CNC=C3)C=C2)/C(=C/N=NC(=O)c2ccccc2)S1 | -4.3 | -1.0 | -104.0 | 6.1 | -8.5 | 40.9* | -4.3
Oc1ccc(NCc2ccccc2OCc2ccccc2)cc1 | -2.8 | 2.2 | -6.6 | 9.7 | -9.0 | 51.4* | 16.9
CCOC(=O)C1CCN(C(=O)c2c(C)oc3c2C(=O)c2ccccc2C3=O)CC1 | -23.7 | 1.5 | -36.8 | 6.5 | -3.4 | 61.2* | 46.2*
Cc1cccc(C)c1NC(=O)C1(C)CSCC(=O)N1CCOc1ccccc1 (stereo not given) | x | x | 7.0 | x | x | 30.6* | 3.9
CCN(CC)C(=O)CN(c1cc2c(cc1OC)oc1ccccc12)S(=O)(=O)c1ccc(C)cc1 | -11.1 | 0.5 | 9.5 | -4.4 | -0.9 | 30.2* | -22.7
COc1ccc(N2C(=O)C(Cl)=C(Nc3ccccc3OC)C2=O)cc1 | -23.9 | 2.8 | 5.0 | -5.7 | 19.2 | 36.3* | -5.3
CCOc1ccc(Br)cc1S(=O)(=O)Nc1cccc(S(=O)(=O)Nc2ccccc2C(=O)O)c1 | x | 5.4 | -3.1 | x | 10.4 | 30.0* | -4.0
O=c1[nH]c(=S)[nH]c2c1C(c1ccc(Br)cc1)c1c([nH]c(=S)[nH]c1=O)O2 | x | -0.4 | 1.5 | -2.5 | -21.1 | 43.4* | 40.7*
COC(=O)N(C)c1nc2ccccc2s1 | -40.4 | -0.2 | 2.8 | 0.8 | -0.1 | 11.9 | x
CCCCCCCCN1C(=O)[C@@H](CC(=O)NCCCOCCCC)C[C@@]2(C(=O)OC)C1=C[C@H](C(C)C)O[C@@H]2C1CC1 | x | x | 2.2 | x | x | 35.3* | 36.9*
CN(C)c1ccc(C=C2SC(=S)NC2=O)cc1 | -36.5 | -0.5 | 3.2 | x | -6.1 | 10.2 | x
CN(C)c1ccc(N=Cc2cccn2C)cc1 | -61.3 | -0.6 | -21.8 | -0.7 | -14.2 | 42.1* | -12.6
COC1=C[C@H](C(=O)NCc2ccc(OC)cc2)C(C)C(c2ccccc2)CC1=O (stereo not given in full) | x | x | -5.1 | x | x | 7.9 | x
COc1ccc(OCc2cc(C(=O)NC3CCOC(C)(C)C3)no2)c2ccccc12 (stereo not given) | -54.1 | -1.6 | -9.2 | -8.2 | 13.3 | 43.1* | 21.8
CCCCCCCCN1C(=O)[C@@H](CC(=O)N2CCN(C(=O)C3CC3)CC2)C[C@@]2(C(=O)OC)C1=C[C@H](C(C)(C)C)O[C@@H]2C | x | x | -4.6 | x | x | 37.7* | 28.6
COC(=O)CSc1nnc(CNc2ccc(OC)cc2)n1C | -14.9 | -0.8 | -3.2 | 3.6 | -1.5 | 38.7* | -22.0
C[C@@H]1C=CCCO[C@]12C(=O)N(Cc1ccc(Br)cc1)c1cccc(Br)c12 | x | x | 4.1 | x | x | 11.2 | x
Cc1ccc(/C=C(\CCC(=O)O)c2nc3ccccc3s2)cc1[N+](=O)[O-] | -10.4 | 1.9 | -6.3 | -10.6 | 10.1 | 31.2* | 21.4
O=C(CCNC(=O)c1ccc(Br)cc1)NC1CCCCCC1 | -5.1 | 1.1 | 2.6 | x | -2.5 | 36.7* | -3.4
C[n+]1c2cc(N)ccc2cc2ccc(N)cc21 | -24.9 | 228.1* | 4.3 | x | -17.7 | 88.1* | 53.9*
O=C(O)CSc1cc(C(=O)c2cc(F)ccc2O)cn2c(=O)c3c(-c4ccccc4)csc3nc12 | -8.6 | 1.0 | 4.3 | -7.3 | 4.2 | 32.9* | 6.3
CCc1nc2c(OCCC3CCCCC3)cccn2c1N(C)C(=O)c1ccncc1 | x | x | 1.4 | x | 33.2 | 31.5* | -1.2
Cc1cc(O)c(CN(C)C)c2c1C(=O)/C(=C/c1ccco1)O2 | 0.4 | 1.3 | -4.2 | -1.0 | -5.5 | 8.6 | x
CCOC(=O)c1cc2c(=Cc3ccc(N(C)C)cc3)c3ccccc3n2[n+]1C | -0.2 | 284.4* | -25.4 | x | -40.7 | 96.5* | 78.6*
N#Cc1c(-c2ccccc2)nc(SCC(=O)Nc2ccc(OC(F)(F)Cl)cc2)[nH]c1=O | -17.5 | 1.3 | 17.5 | 7.3 | -7.8 | 31.1* | 16.1
SMILES | PrP 5UTR inh | PfHsp40 yeast | PrPC TRFRET | BJeLR lethal | Y pestis TopoI | CCHF vOTU inh-1 | CCHF vOTU inh-2
Cc1ccc(NC2=C(NC(=O)c3ccccc3)C(=O)c3ccccc3C2=O)cc1Cl | -38.4 | 10.6 | -2.1 | 2.5 | -4.1 | 51.4* | 42.1*
Cc1ccc(-n2c(C)cc(/C=C3\SC(=O)NC3=O)c2C)cc1 | -50.7 | 0.8 | -9.2 | 8.0 | -2.9 | 7.1 | x
O=C1OCCN1C(=O)[C@H]1[C@H](c2ccc([N+](=O)[O-])cc2)C(c2ccc(F)cc2)=NN1c1ccccc1 | -36.2 | -0.2 | -4.5 | x | -12.1 | 11.9 | x
COc1cc(C2Nc3cccc4cccc(c34)N2)ccc1O | -22.6 | 0.2 | 11.0 | -9.5 | -36.7 | 40.7* | 24.2
O=C(CSc1ccccc1F)OCC(=O)N1CCN(C(=O)c2ccco2)CC1 | -19.3 | -0.1 | -2.8 | 11.0 | 2.4 | -8.1 | x
CCCCCCCCN1C(=O)[C@H](CC(=O)NCCCOC)C[C@@]2(C(=O)OC)CC(C)(C)CC=C12 | x | x | 0.3 | x | x | 32.7* | 20.0
CC1=NN(c2ccc(N)cc2)C(=O)C1 | -18.0 | 0.9 | -2.7 | 1.4 | 6.5 | 56.9* | -8.9
COC(=O)c1cc2c(c3c4cc(OC)ccc4n(S(C)(=O)=O)c13)C(=O)N(C)C2 | x | x | -7.0 | x | x | 3.4 | x
COc1ccc2[nH]c3c(N4CC(C)OC(C)C4)ncnc3c2c1 (stereo not given) | x | x | 6.0 | -3.7 | x | -38.1 | x
C[C@@H]1ON(C)[C@H]2C[C@H]3c4cc(Br)ccc4CCN3C[C@@H]12 | x | x | -3.8 | x | x | 13.4 | x
Cc1nnc(N/N=C/c2ccc(-c3ccc(Br)cc3)o2)n1N | -16.6 | -1.4 | -9.6 | -5.1 | -0.2 | 77.2* | -2.1
Fc1ccccc1Cn1ccc2ccc(-c3ccc4ccn(Cc5ccccc5F)c4c3)cc21 | x | x | -5.5 | x | x | -5.5 | x
Nc1ccc2ccccc2c1 | -17.6 | -0.9 | 7.2 | x | -7.8 | -2.7 | x
O=C(CCSc1ccccc1)N1CCN(c2ccccc2)CC1 | -50.2 | 0.2 | 3.7 | -0.3 | -10.6 | -4.2 | x
CCCCOCCCNC(=O)C[C@H]1C[C@@]2(C(=O)OC)C(=C[C@H](C3CCCC3)O[C@@H]2C)N(Cc2ccc(Cl)cc2Cl)C1=O | x | x | 4.9 | x | x | 23.3 | x
COc1cc(S(=O)(=O)NC2CCCCC2)ccc1F | 0.3 | 4.2 | 7.2 | -11.8 | -7.4 | -1.4 | x
CCCC[C@H]1C2CC(OC(=O)Nc3ccc(F)cc3)C(C2)[C@H]2CCCCN21 (stereo not given in full) | x | x | -5.0 | x | x | -3.0 | x
CCC[C@H]1[C@@H](NC(=O)C2CCOC2)CC[C@@]23CCCN2C(=O)CCC[C@@H]13 (stereo not given in full) | x | x | -5.1 | x | x | x | x
CC(/C=C1\SC(=S)N(c2ccc(C(=O)O)cc2)C1=O)=C\c1ccccc1 | -30.5 | 0.3 | 0.9 | -1.5 | -15.0 | 30.0* | 3.7
